From PubChem BioAssay AID1159580 (chemical genetic matrix, 2015)
Several values for one entry are separate records, joined by “and”; a condition that tells them apart may be missing. Identical values can stand only once. Screen size: about 5,500 compounds; about 2,000 (36%) were called active. Another 18% or so got no clear call; they are omitted. No stated cut-off is given here; in the data, active means normalized growth mostly below about 0.91 (no sharp cut-off); inconclusive means no clear call, values can overlap the other calls; inactive means mostly above about 0.92. This is one part of the list.

Assay: chemical genetic growth profiling, strain panel (AID 1159580);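 further: tested at 20 µM; growth read once vehicle control cultures reached saturation at 30 °C; 1 = growth at the plate median or of vehicle wells; lower values mean less growth of the strain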
Details: growth OD

Measured: normalized growth

COc1ccc(C(=O)N2CCCC2=O)cc1
inactive: S. cerevisiae deletion strains, locus YJR075W, strain HOC1, hits give low values 0.99 | S. cerevisiae deletion strains, locus YKL009W, strain mrt4, hits give low values 0.97 | S. cerevisiae deletion strains, locus YKL068W, hits give low values 0.976 | S. cerevisiae deletion strains, locus YKL085W, strain MDH1 (second series), hits give low values 0.984 | S. cerevisiae deletion strains, locus YKL085W, strain MDH1, hits give low values 0.984 | S. cerevisiae deletion strains, locus YKL160W, strain elf1, hits give low values 0.952 | S. cerevisiae deletion strains, locus YKL190W, strain CNB1, hits give low values 0.993 | S. cerevisiae deletion strains, locus YKR001C, strain vps1, hits give low values 0.968 | S. cerevisiae deletion strains, locus YKR026C, strain gcn3, hits give low values 0.976 | S. cerevisiae deletion strains, locus YKR091W, strain srl3, hits give low values 0.969 | S. cerevisiae deletion strains, locus YLL001W, strain dnm1, hits give low values 0.963 | S. cerevisiae deletion strains, locus YLL026W, hits give low values 0.98 | S. cerevisiae deletion strains, locus YLL041C, strain sdh2, hits give low values 0.986 | S. cerevisiae deletion strains, locus YLR027C, strain aat2, hits give low values 0.963 | S. cerevisiae deletion strains, locus YLR039C, strain RIC1, hits give low values 0.947 | S. cerevisiae deletion strains, locus YLR058C, strain SHM2, hits give low values 0.978 | S. cerevisiae deletion strains, locus YLR102C, strain apc9, hits give low values 0.979 | S. cerevisiae deletion strains, locus YLR221C, strain rsa3, hits give low values 0.945 | S. cerevisiae deletion strains, locus YLR258W, strain gsy2, hits give low values 0.98 | S. cerevisiae deletion strains, locus YLR262C, strain YPT6 (second series), hits give low values 0.967 | S. cerevisiae deletion strains, locus YLR262C, strain YPT6, hits give low values 0.902 | S. cerevisiae deletion strains, locus YLR268W, strain sec22, hits give low values 0.971 | S. cerevisiae deletion strains, locus YLR320W, strain mms22, hits give low values 0.933 | S. cerevisiae deletion strains, locus YLR330W, strain CHS5, hits give low values 0.986 | S. cerevisiae deletion strains, locus YLR342W, strain FKS1 (second series), hits give low values 0.995 | S. cerevisiae deletion strains, locus YLR342W, strain FKS1, hits give low values 0.99 | S. cerevisiae deletion strains, locus YLR357W, strain rsc2, hits give low values 0.991 | S. cerevisiae deletion strains, locus YLR370C, strain arc18, hits give low values 0.963 | S. cerevisiae deletion strains, locus YLR371W, strain rom2, hits give low values 0.993 | S. cerevisiae deletion strains, locus YLR384C, strain iki3, hits give low values 0.958 | S. cerevisiae deletion strains, locus YLR418C, strain cdc73, hits give low values 0.967 | S. cerevisiae deletion strains, locus YML016C, strain PPZ1, hits give low values 0.983 | S. cerevisiae deletion strains, locus YML032C, strain rad52, hits give low values 1 | S. cerevisiae deletion strains, locus YML120C, strain ndi1, hits give low values 0.94 | S. cerevisiae deletion strains, locus YML124C, strain tub3, hits give low values 0.994 | S. cerevisiae deletion strains, locus YMR058W, strain fet3, hits give low values 0.971 | S. cerevisiae deletion strains, locus YMR078C, strain ctf18, hits give low values 0.974 | S. cerevisiae deletion strains, locus YMR125W, strain sto1, hits give low values 0.973 | S. cerevisiae deletion strains, locus YMR129W, hits give low values 0.986 | S. cerevisiae deletion strains, locus YMR205C, strain PFK2, hits give low values 0.971 | S. cerevisiae deletion strains, locus YMR223W, strain ubp8, hits give low values 0.995 | S. cerevisiae deletion strains, locus YMR231W, strain pep5, hits give low values 0.978 | S. cerevisiae deletion strains, locus YMR263W, strain SAP30, hits give low values 0.964 | S. cerevisiae deletion strains, locus YMR307W, strain GAS1, hits give low values 0.99 | S. cerevisiae deletion strains, locus YNL067W, strain RPL9B, hits give low values 0.974 | S. cerevisiae deletion strains, locus YNL071W, strain lat1, hits give low values 0.982 | S. cerevisiae deletion strains, locus YNL128W, strain TEP1, hits give low values 0.979 | S. cerevisiae deletion strains, locus YNL153C, strain GIM3, hits give low values 0.965 and 1.01 | S. cerevisiae deletion strains, locus YNL175C, strain NOP13, hits give low values 1 | S. cerevisiae deletion strains, locus YNL197C, strain WHI3, hits give low values 1.01 | S. cerevisiae deletion strains, locus YNL209W, strain ssb2, hits give low values 0.984 | S. cerevisiae deletion strains, locus YNL224C, strain SQS1, hits give low values 1.02 | S. cerevisiae deletion strains, locus YNL233W, strain BNI4, hits give low values 0.99 | S. cerevisiae deletion strains, locus YNL248C, strain rpa49, hits give low values 0.976 | S. cerevisiae deletion strains, locus YNL250W, strain rad50, hits give low values 0.964 | S. cerevisiae deletion strains, locus YNL271C, strain bni1, hits give low values 0.986 | S. cerevisiae deletion strains, locus YNL298W, strain CLA4, hits give low values 0.982 | S. cerevisiae deletion strains, locus YNL307C, strain MCK1, hits give low values 0.989 | S. cerevisiae deletion strains, locus YNL322C, strain KRE1 (second series), hits give low values 0.955 | S. cerevisiae deletion strains, locus YNL322C, strain KRE1, hits give low values 0.986 and 1 | S. cerevisiae deletion strains, locus YNR049C, strain mso1, hits give low values 0.954 | S. cerevisiae deletion strains, locus YNR052C, strain pop2, hits give low values 0.974 | S. cerevisiae deletion strains, locus YOL006C, strain TOP1, hits give low values 0.921 | S. cerevisiae deletion strains, locus YOL012C, strain htz1 0.923 | S. cerevisiae deletion strains, locus YOL147C, strain pex11, hits give low values 0.99 | S. cerevisiae deletion strains, locus YOR001W, strain rrp6, hits give low values 0.998 | S. cerevisiae deletion strains, locus YOR061W, strain CKA2, hits give low values 0.949 | S. cerevisiae deletion strains, locus YOR069W, strain VPS5, hits give low values 0.987 | S. cerevisiae deletion strains, locus YOR070C, strain gyp1, hits give low values 0.991 | S. cerevisiae deletion strains, locus YOR080W, strain dia2, hits give low values 0.976 | S. cerevisiae deletion strains, locus YOR083W, strain WHI5 (second series), hits give low values 1.02 | S. cerevisiae deletion strains, locus YOR083W, strain WHI5, hits give low values 0.946 | S. cerevisiae deletion strains, locus YOR106W, strain vam3, hits give low values 0.93 | S. cerevisiae deletion strains, locus YOR136W, strain idh2, hits give low values 0.99 | S. cerevisiae deletion strains, locus YOR144C, strain elg1, hits give low values 0.999 | S. cerevisiae deletion strains, locus YOR184W, strain ser1, hits give low values 0.993 | S. cerevisiae deletion strains, locus YOR265W, strain rbl2, hits give low values 0.989 | S. cerevisiae deletion strains, locus YOR270C, strain vph1, hits give low values 0.929 | S. cerevisiae deletion strains, locus YOR290C, strain snf2, hits give low values 0.933 | S. cerevisiae deletion strains, locus YOR316C, strain cot1, hits give low values 0.978 | S. cerevisiae deletion strains, locus YPL051W, strain arl3, hits give low values 1.01 | S. cerevisiae deletion strains, locus YPL055C, strain LGE1, hits give low values 0.988 | S. cerevisiae deletion strains, locus YPL078C, strain atp4, hits give low values 0.963 | S. cerevisiae deletion strains, locus YPL106C, strain sse1, hits give low values 0.925 | S. cerevisiae deletion strains, locus YPL240C, strain hsp82, hits give low values 0.986 | S. cerevisiae deletion strains, locus YPL241C, strain CIN2, hits give low values 1.03 and 1 | S. cerevisiae deletion strains, locus YPR119W, strain clb2, hits give low values 0.991 | S. cerevisiae deletion strains, locus YPR141C, strain kar3, hits give low values 0.962 | S. cerevisiae deletion strains, locus YPR163C, strain tif3, hits give low values 1 | S. cerevisiae deletion strains, locus YPR167C, strain met16, hits give low values 0.972 | S. cerevisiae deletion strains, strain wtn01, hits give low values 0.984 | S. cerevisiae strains, strain wild type, hits give low values 0.993
